Data from PubChem BioAssay AID1053205 (Broad Institute, 2014).
Results with a measured potency or affinity are listed apart. Records with an inconclusive call do not appear. A number with no mark means an inactive call.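 The calls were made as follows: active = compounds lowering the FRET ratio whose fitted half-maximal concentration is at most twice their top tested dose; inconclusive = flat partial drop between 30 and 70 percent, or bad fit; inactive = the rest.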

biological target: Voltage-dependent L-type calcium channel subunit alpha-1D (Homo sapiens) (UniProt Q01668); assay: disruptors of CaV1.3 IQ/ICDI domain association – cell-based, HEK293, YFP-IQ/CFP-ICDI FRET, cherry-picks, dose response (AID 1053205); details: HEK293 YFP-IQ/CFP-ICDI FRET ratio, 10 min; series mostly up to 35 µM; FRET change, negative = inhibition: at the top concentration;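 also: 0% = median of neutral control wells and -100% = median of positive control wells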
Sequence (Q01668 whole entry, looked up, the tested form may be a part): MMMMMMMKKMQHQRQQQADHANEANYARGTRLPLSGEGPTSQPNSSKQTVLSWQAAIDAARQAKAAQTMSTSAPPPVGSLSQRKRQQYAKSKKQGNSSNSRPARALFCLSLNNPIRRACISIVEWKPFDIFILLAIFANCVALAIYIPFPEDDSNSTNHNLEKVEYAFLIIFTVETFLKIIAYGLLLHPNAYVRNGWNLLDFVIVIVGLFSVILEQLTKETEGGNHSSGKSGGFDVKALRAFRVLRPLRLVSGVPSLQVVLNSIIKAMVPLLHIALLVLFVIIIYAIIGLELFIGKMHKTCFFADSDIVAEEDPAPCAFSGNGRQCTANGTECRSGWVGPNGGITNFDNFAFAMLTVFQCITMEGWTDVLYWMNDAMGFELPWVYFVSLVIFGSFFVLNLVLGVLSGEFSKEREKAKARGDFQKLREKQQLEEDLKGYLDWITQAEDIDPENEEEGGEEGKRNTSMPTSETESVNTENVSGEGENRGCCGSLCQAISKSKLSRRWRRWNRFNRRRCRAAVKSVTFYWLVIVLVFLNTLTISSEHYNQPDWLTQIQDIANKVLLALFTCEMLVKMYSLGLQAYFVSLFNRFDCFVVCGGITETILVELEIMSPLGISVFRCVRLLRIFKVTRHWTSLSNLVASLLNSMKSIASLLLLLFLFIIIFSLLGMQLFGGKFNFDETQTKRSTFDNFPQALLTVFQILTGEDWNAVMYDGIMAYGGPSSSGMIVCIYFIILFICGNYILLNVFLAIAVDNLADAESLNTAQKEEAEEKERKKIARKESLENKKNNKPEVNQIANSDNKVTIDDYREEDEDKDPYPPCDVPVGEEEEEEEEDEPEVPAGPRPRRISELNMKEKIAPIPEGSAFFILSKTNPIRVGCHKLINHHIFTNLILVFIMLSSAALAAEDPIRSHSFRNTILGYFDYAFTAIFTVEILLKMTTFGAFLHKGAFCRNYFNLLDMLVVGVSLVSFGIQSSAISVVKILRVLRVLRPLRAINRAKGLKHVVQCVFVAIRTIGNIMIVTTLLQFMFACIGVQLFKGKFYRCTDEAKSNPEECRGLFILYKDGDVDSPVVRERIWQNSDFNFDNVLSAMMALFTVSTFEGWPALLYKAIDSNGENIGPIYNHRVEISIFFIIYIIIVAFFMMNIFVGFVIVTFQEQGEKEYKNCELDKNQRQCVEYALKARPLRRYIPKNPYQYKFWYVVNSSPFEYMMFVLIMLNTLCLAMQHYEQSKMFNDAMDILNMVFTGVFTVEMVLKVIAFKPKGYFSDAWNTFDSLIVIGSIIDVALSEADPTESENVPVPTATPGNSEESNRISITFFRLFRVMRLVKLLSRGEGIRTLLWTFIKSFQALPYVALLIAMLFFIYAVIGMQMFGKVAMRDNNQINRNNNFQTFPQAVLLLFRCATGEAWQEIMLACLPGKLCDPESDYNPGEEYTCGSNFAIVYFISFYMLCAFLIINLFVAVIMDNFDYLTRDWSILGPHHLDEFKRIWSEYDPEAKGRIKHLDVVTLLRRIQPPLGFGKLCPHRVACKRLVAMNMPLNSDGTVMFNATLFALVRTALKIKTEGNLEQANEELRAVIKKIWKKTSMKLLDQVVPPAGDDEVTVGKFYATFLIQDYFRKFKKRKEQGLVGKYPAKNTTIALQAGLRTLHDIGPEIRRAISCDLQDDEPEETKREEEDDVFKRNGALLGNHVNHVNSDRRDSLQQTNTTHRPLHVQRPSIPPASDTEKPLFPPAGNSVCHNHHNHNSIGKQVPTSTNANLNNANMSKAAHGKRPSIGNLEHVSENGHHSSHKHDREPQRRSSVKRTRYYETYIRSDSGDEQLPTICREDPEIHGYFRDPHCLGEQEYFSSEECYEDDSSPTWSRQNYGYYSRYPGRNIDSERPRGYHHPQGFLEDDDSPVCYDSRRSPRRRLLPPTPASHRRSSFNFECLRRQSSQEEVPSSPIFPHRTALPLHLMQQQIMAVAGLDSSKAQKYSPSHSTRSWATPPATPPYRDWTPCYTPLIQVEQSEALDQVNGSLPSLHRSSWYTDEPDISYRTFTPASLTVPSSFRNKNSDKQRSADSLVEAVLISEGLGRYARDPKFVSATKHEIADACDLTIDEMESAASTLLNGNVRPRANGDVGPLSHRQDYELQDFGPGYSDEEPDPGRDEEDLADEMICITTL

Row | SMILES | FRET change, negative = inhibition
1 | N#CC(C#N)=C1C=CC=CN1/C(=C\c1ccccc1)C(=O)c1cccs1 | 57.3%
2 | COc1ccccc1C1C2=C(CC(C)(C)CC2=O)N(CC(=O)O)C2=C1C(=O)CC(C)(C)C2 | 413%
3 | N#CC1=C(N)OC2=C(C(=O)CCC2)C1c1cc2c(cc1Br)OCO2 (configuration not stated) | -32.1%
4 | CCOC(=O)C(NC(=O)c1ccccc1)(OCC1(CC)COC1)C(F)(F)F (configuration not stated) | -14.9%
5 | O=C1CCc2cc(S(=O)(=O)NC(Cc3ccccc3)C(=O)NCCC3=CCCCC3)ccc2N1 (configuration not stated) | -3.37%
6 | CCCCn1nc(NC(=O)c2cccs2)c2cc3cc(OC)ccc3nc21 | 490%
7 | O=C(NCc1ccc(F)cc1)C1CCCN1C(=O)Nc1cccc(F)c1 (configuration not stated) | 103%
8 | Cn1cc(C(c2ccccc2OCC(=O)O)c2cn(C)c3ccccc23)c2ccccc21 | 12.7%
9 | Cc1noc(C)c1S(=O)(=O)N(CC(=O)N1CCCCCC1)c1ccc(C(C)C)cc1 | 150%
10 | COc1ccc(CNC(=O)c2sc(=O)n(Cc3ccc(C)cc3)c2C)cc1OC | 4.95% [at 8 µM]
11 | COCCNC(=S)N/N=C/c1ccc(-c2ccc([N+](=O)[O-])cc2)o1 | 399%
12 | O=c1[nH]c2ccccc2nc1/C=C/c1ccccc1 | 99.2%
13 | Cc1cc(-c2nc3cccnc3s2)ccc1NS(=O)(=O)c1cccs1 | 91.9%
14 | O=C(COC(=O)c1cc(S(=O)(=O)N2CCCCC2)ccc1N1CCOCC1)c1ccccc1Cl | -0.931%
15 | CCN1C(=O)c2cccc3c(S(=O)(=O)N(C)C)ccc1c23 | 252%
16 | CCOc1ccc2nc(NCCCNC(=O)c3cc(OC)c(OC)c(OC)c3)c(C#N)cc2c1 | 449%
17 | COc1ccccc1OCc1ccc(C(=O)N(C)c2ccccc2)o1 | 4.94% [at 16 µM]
18 | N#Cc1ccc(/C=C\c2nccc3c2[nH]c2ccccc23)cc1 | 448%
19 | CC(C)c1ccc(/C=C2\Oc3c(ccc(O)c3CN3CCN(C)CC3)C2=O)cc1 | 470%

Row | SMILES | FRET change, negative = inhibition
20 | Cc1cc2cc(CNC(=O)c3ccco3)ccc2n1C | 152%
21 | CCOc1ccc2nc(NCCNC(=O)CC)c(C#N)cc2c1 | 426%
22 | CC1=C(C(=O)N2CCN(c3cc(C)ccc3C)CC2)C2(CCCCC2)OC1=O | 9.6%
23 | N#CC1=C(N)Oc2cc(N)ccc2C1c1ccc(F)cc1F (configuration not stated) | 51.9%
24 | CCN1/C(=C/c2sc(-c3ccccc3C)c[n+]2C)Sc2ccccc21 | 148% [at 8 µM]
25 | N#Cc1ccc(OCC(=O)OCC(=O)N2CCc3ccccc32)cc1 | -4.01%
26 | Cc1ccc2nc3c(cc(C(=O)NCc4ccccc4)c(=N)n3CCCn3ccnc3)c(=O)n2c1 | 404%
27 | CCOc1ccc(S(=O)(=O)Nc2ccc(C(=O)N(CC)CC(=O)NCc3cccs3)cc2)cc1 | -4.53%
28 | O=C(O)c1ccc(N/N=C/c2ccc(-c3ccccc3Cl)o2)cc1 | 169% [at 16 µM]
29 | CC(=O)c1cc2c(ccc3ccccc32)oc1=O | 84.2%
30 | N#Cc1c2ccc(OCC(N)=O)cc2n2ccccc12 | 477%
31 | COc1ccccc1C(=O)c1cc2ccc(O)cc2oc1=O | 76.2%
32 | CCOC(=O)c1c(C)n(C)c2ccc(OCC(O)CN3CCC(C)CC3)cc12 (configuration not stated) | 10.5%
33 | Cc1ccc(S(=O)(=O)c2cc3c(=O)n4ccccc4nc3n(C)c2=N)cc1 | 187%
34 | O=[N+]([O-])c1cccc(Nc2c3ccccc3nc3ccccc23)c1 | -12.1%
35 | N#C/C(=C\c1ccco1)C(=O)Nc1cccc2ncccc12 | 2.87%
36 | CC(=O)NNc1cc(N2CCOCC2)nc(N2CCOCC2)n1 | 10.7%
37 | COc1ccc(C2CC(c3ccccc3)=NN2c2ccc(C(N)=O)cc2)cc1 (configuration not stated) | -13.1%
